In experiment [1] the target is Lysosomal acid glucosylceramidase (Homo sapiens) (UniProt P04062). Kind of experiment: Glucocerebrosidase-p2 (AID 348; in the data active = potency below about 10 µM; also: potency is read from the fitted curve at half-maximal effect). To be noted: purified GBA, blue fluorogenic substrate, 40 min. Summed up:
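Normal human glucocerebrosidase (0.2 nM) with blue fluorogenic substrate (80 uM final) in citrate/phosphate pH 5.9 with 10mM sodium taurocholate, 0.01% tween-20; 40 min RT, NaOH/glycine stop; fluorescence Ex 365/Em 440; AC50 from a titration from 0.6 nM upwards.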

The nature of experiment [2]: AP1 Signaling Pathway (AID 357). Also: % is scaled to controls: 0 for no effect and ±100 for the full control effect. To be noted: ME-180 AP-1-bla reporter, EGF-induced, beta-lactamase ratio, 5 h; at 7.69 µM (top of the series) unless noted. An outline of the steps: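 ME-180 cells with beta-lactamase reporter under AP-1 response element, stimulated with EC50 EGF; compounds tested in titration series, 5 h at 37 °C. CCF4 substrate added 2.5 h at room temperature; 460/530 nm emission ratio gave %activity and AC50.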

The nature of experiment [3]: NFAT Signaling Pathway (AID 444).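 Also: carbachol stimulus at about its EC50 of 1 µM final; % is scaled to controls: 0 for no effect and ±100 for the full control effect.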 To be noted: Jurkat NFAT-bla M1, carbachol, beta-lactamase ratio, 5 h; at 7.69 µM (top of the series) unless noted. An outline of the steps:
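Read-out: CCF4 FRET ratio (460 nm/530 nm) after 1 h RT dye loading, used for %activity and AC50 from titration series. Cells: Jurkat NFAT-β-lactamase/M1 line, treated with compound plus 1 uM carbachol for 5 h, 37 °C.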

The target of experiment [4] is Glucocorticoid receptor (Homo sapiens) (UniProt P04150). Kind of experiment: GR-EFC Redistribution (AID 451; calls by dose curve; also: potency is read from the fitted curve at half-maximal effect). To be noted: CHO-K1 GR-EFC translocation, beta-gal luminescence, 2 h. An outline of the steps:
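Translocation of GR-ED fusion to nuclear EA restores b-gal, read by luminescence after 1 h room-temperature detection. Engineered CHO-K1 biosensor cells, 1,000/well, exposed 2 h at 37 C to titrations up to 46 uM final.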

In experiment [5] the target is Mitogen-activated protein kinase 10 (Mus musculus) (UniProt Q61831). As to the kind of experiment: JNK3 AlphaScreen Assay (AID 530).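 Also: kinase came from lysate of stimulated human HepG2 cells; signal reports phosphorylation of biotinylated GST-cJun 1-79 at Ser73 with 10 µM ATP; % is scaled to controls: 0 for no effect and ±100 for the full control effect.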 To be noted: JNK3 lysate, c-Jun phosphorylation; series mostly up to 57.1 µM. Summed up: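 qHTS titrations with 15 min compound pre-incubation before adding ATP (10 uM final). Read-out: AlphaScreen of Ser73-phosphorylated biotin-GST-cJun using HepG2 lysate JNK3 activated by IL-1β and TNFα.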
Background: Alpha assays give light when donor and acceptor beads are brought close together.

The target in experiment [6] is 3',5'-cyclic-AMP phosphodiesterase 4B (Homo sapiens) (UniProt Q07343). As to the kind of experiment: qHTS Assay for Inhibitors of PDE-IV (AID 607; active = well fitted activation curve with a large enough effect in the main read-out, with a control signal flat, not every such curve was filed as active; also: % of control where 0% means no effect). To be noted: HEK293 ACTOne CNG channel cells, membrane potential fluorescence; series mostly up to 22.9 µM. Summed up: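 ACTOne HEK293 cells carry a modified cAMP-gated CNG channel and express endogenous PDE4; plated 1000 cells/well, compounds up to 22.9 uM final. Membrane-potential dye fluorescence (ex 535/em 590) was read; parental cells received 10 uM forskolin + 100 uM RO 20-1724.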
(In general: In qHTS, concentration-response curves come from the screen itself.)

Experiment [7] is described as follows: qHTS Assay for Lipid Storage Modulators (AID 1519; calls by dose curve). To be noted: Drosophila S3 cells, BODIPY lipid droplet/cell ratio, laser cytometry, cells loaded with oleic acid; for activity change, negative = inhibition: at 57.5 µM (top of the series). An outline of the steps: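 Cells seeded at 5,000 per well were treated with compounds over a concentration series and loaded with oleic acid (400 uM, as added). Lipid droplet fluorescence (488 nm excitation, 500-530 nm channel) was read by laser-scanning cytometry and normalized to 20 uM Triacsin C.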

Experiment [8] in a line: Primary qHTS for small molecule stabilizers of the endoplasmic reticulum resident proteome: Secreted ER Calcium Modulated Protein (SERCaMP) assay (AID 1508630; active = well fitted inhibition curve with a large enough effect; also: % is scaled to controls: 0 for no effect and ±100 for the full control effect). To be noted: SH-SY5Y GLuc-SERCaMP (Gaussia luciferase released on ER calcium loss) secretion, thapsigargin, luminescence; series mostly up to 38.4 µM. Summed up:
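The SH-SY5Y reporter protocol was run at 3 concentrations up to 38.3 uM (primary) or 11 concentrations (follow-up): 16 h compound, 100 nM thapsigargin for 4 h, then extracellular luciferase luminescence.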

Experiment [9] can be described thus: Stat Signaling Pathway (AID 446). To be noted: ME-180 (cervical carcinoma) SIE beta-lactamase reporter, IL-6 stimulated, 5 h; at 7.69 µM (top of the series) unless noted. Summed up: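 Compound effects on IL-6-induced STAT reporter activity were measured in ME-180 cells. After overnight culture, cells were co-treated with 40 pM IL-6 for 5 hrs before beta-lactamase substrate loading at room temperature.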

The mark [10] stands for this setting: measured here: cell count channel max response.
Where [11] appears, read: measured here: lipid channel max response.

Inconclusive results are not listed. Active and inactive are the calls of the source. Unless noted, calls follow the shape of the dose curve; as a rule, active = well fitted curve in either direction with a large enough effect (not every such curve was filed as active); inconclusive = small, poorly fitted or top-dose-only effect, or another doubt; inactive = flat fitted curve, though single readings scatter.

Sequence of Lysosomal acid glucosylceramidase (Homo sapiens) (P04062 whole entry, looked up): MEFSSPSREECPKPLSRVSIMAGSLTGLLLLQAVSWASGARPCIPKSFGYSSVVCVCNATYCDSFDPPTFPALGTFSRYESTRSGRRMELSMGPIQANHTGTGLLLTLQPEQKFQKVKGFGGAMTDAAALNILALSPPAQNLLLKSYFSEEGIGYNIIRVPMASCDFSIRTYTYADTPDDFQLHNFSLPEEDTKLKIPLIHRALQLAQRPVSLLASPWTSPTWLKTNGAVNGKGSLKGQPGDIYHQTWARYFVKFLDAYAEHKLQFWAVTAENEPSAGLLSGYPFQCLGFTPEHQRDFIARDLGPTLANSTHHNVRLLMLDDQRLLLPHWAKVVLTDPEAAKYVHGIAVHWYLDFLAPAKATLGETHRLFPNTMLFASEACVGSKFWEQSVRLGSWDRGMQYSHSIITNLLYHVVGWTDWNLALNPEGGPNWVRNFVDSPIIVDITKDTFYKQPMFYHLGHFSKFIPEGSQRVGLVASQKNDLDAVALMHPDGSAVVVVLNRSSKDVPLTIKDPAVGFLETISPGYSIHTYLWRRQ
Sequence of 3',5'-cyclic-AMP phosphodiesterase 4B (Homo sapiens) (Q07343 whole entry, looked up): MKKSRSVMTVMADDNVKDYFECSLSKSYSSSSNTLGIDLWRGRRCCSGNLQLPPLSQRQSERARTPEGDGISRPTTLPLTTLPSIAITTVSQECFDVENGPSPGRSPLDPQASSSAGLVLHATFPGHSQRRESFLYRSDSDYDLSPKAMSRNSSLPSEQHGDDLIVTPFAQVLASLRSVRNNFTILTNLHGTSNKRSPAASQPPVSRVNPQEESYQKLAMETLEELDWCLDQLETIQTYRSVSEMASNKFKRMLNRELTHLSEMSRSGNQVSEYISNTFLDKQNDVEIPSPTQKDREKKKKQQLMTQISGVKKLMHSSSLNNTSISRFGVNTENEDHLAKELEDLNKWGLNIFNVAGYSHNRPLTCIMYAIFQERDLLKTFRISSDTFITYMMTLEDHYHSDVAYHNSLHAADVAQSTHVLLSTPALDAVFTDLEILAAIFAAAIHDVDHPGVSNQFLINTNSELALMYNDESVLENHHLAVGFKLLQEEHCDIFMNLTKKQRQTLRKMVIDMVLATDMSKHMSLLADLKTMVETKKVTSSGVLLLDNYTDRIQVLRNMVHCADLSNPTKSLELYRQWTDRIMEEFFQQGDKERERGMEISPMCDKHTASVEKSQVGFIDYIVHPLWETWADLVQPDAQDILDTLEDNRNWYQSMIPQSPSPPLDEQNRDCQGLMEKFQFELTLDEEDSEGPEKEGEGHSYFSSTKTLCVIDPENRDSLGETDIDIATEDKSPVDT
Sequence of Glucocorticoid receptor (Homo sapiens) (P04150 whole entry, looked up, the tested form may be a part): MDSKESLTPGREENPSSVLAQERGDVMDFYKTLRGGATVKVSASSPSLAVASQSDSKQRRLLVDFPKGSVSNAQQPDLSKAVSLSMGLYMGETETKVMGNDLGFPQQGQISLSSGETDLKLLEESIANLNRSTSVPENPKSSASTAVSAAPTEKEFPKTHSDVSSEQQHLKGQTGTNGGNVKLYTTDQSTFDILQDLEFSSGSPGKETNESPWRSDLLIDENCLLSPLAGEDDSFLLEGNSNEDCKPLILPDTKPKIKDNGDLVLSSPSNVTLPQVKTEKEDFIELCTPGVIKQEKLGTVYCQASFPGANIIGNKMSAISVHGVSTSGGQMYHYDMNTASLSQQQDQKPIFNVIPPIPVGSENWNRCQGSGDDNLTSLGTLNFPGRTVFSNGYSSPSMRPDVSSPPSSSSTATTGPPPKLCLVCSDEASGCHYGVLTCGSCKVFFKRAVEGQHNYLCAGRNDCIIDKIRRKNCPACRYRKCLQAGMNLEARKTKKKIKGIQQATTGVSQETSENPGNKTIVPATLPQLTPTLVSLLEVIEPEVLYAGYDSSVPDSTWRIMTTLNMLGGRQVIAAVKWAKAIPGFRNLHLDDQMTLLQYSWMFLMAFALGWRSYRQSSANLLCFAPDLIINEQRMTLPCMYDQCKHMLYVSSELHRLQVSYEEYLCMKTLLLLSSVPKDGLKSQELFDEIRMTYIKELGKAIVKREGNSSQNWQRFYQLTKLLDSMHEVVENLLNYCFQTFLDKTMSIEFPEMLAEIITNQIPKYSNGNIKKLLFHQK

With `CC(=O)N1CCC[C@@]2(CCN(Cc3ccc(C#N)cc3)C2)C1`, the Potency in experiment [1] is > 11.4 µM (inactive); in experiment [4] it was > 46 µM (inactive). Also, the activity change, negative = inhibition in [2] was -11.7% (inactive); in experiment [3] it was 2.49% (inactive); in experiment [7] it was 2.62% (inactive). For the same compound, the Potency entry in experiment [5] and in experiment [6] was “inactive” in each case. In addition, the results for the max response in [7] (setting [10]) and in experiment [7] (setting [11]) were 7.32% and 8.41%, respectively. Further, the result in experiment [8] was inactive.
Consider `COCC(=O)N1CCC2(CCCN(C(c3ccccc3)c3ccccc3)C2)CC1`, for which the Potency in experiment [1] was > 11.4 µM (inactive); in experiment [4], > 46 µM (inactive). For the same compound, the results for the activity change, negative = inhibition in experiment [2] and in experiment [7] were -6.37% (inactive) and -0.272% (inactive), respectively. In experiment [9], the activity, negative = inhibition was 16.7% (inactive). The Potency entry in [5] and in experiment [6] was “inactive” in each case. For the same compound, the figures for the max response in [7] (setting [10]) and in experiment [7] (setting [11]) were 15.7% and 20.6%, respectively. Besides, the result in [8] was inactive.
As for `CS(=O)(=O)N1CCC2(CC1)CN(c1ccccn1)C2`, the Potency in experiment [1] is > 11.4 µM (inactive). Further, the activity change, negative = inhibition in experiment [2] is 2.96% (inactive); in [3] it was -0.983% (inactive); in experiment [7], 2.99% (inactive). Further, the activity, negative = inhibition in experiment [9] was 5.22% (inactive). In addition, the Potency result in [5] and in experiment [6] was “inactive” throughout. In addition, the max response worked out at 7.05% in experiment [7] (setting [10]) and 10.2% in experiment [7] (setting [11]). Further, in experiment [8], the outcome was inactive.
For the compound `CC(=O)N1CCC2(CCCN(c3ccncc3)C2)CC1`, the Potency was > 11.4 µM (inactive) in experiment [1] and > 46 µM (inactive) in experiment [4]. Besides, the activity change, negative = inhibition in experiment [2] is -16.6% (inactive); in experiment [7], 4.08% (inactive). Further, the activity, negative = inhibition in [9] was -5.29% (inactive). Moreover, the Potency entry in experiment [5] and in experiment [6] was “inactive” in each case. Further, the max response came to 1.51% in experiment [7] (setting [10]) and 7.47% in experiment [7] (setting [11]). For the same compound, in experiment [8], the outcome was inactive.
For `COCC(=O)N1CCC2(CC1)CN(c1cccc(-c3ccccc3)c1)C2`, the Potency is > 11.4 µM (inactive) in [1] and > 46 µM (inactive) in experiment [4]. Further, the activity change, negative = inhibition in experiment [2] is -29.8% (inactive); in [3] it was 19.3% (inactive); in [7], 3.02% (inactive). The Potency entry in [5] and in [6] was “inactive” throughout. Further, the max response in [7] (setting [10]) was -3.81%; in experiment [7] (setting [11]), 0.928%. The result in experiment [8] was inactive.
Regarding `COc1ccccc1CN1CC[C@@]2(CCCN(C(=O)c3ccncc3)C2)C1`, in [1], the Potency is > 11.4 µM (inactive). The activity change, negative = inhibition was -11.5% (inactive) in experiment [2], 3.54% (inactive) in experiment [3] and 3.67% (inactive) in [7]. In experiment [9], the activity, negative = inhibition is 0.423% (inactive). The Potency entry in experiment [5] and in experiment [6] was “inactive” each time. The max response in experiment [7] (setting [10]) was found to be 8.53%; in [7] (setting [11]), 14.1%. The outcome in experiment [8] was inactive.
Turning to `COC(=O)N1CCC2(CCN(Cc3ccccc3)CC2)CC1`, the Potency is > 11.4 µM (inactive) in [1] and > 46 µM (inactive) in [4]. Further, the activity change, negative = inhibition in experiment [2] is -5.32% (inactive); in experiment [7], 2.47% (inactive). Besides, the activity, negative = inhibition in experiment [9] was -1.16% (inactive). Moreover, the Potency result in [5] and in experiment [6] was “inactive” throughout. In addition, the max response in experiment [7] (setting [10]) was -0.656%; in experiment [7] (setting [11]), 4.63%. Besides, the result in experiment [8] was inactive.
For `O=C(c1cc(C(F)(F)F)cc(C(F)(F)F)c1)N1CCC2(CCCN(c3ccccc3)C2)CC1`, the Potency in experiment [1] was > 11.4 µM (inactive); in experiment [4], > 46 µM (inactive). In addition, the values for the activity change, negative = inhibition in [2] and in experiment [7] were 22.8% (inactive) and -18.4% (inactive), respectively. Besides, the activity, negative = inhibition in [9] was 2.12% (inactive). In addition, the Potency entry in experiment [5] and in experiment [6] was “inactive” throughout. The values for the max response in experiment [7] (setting [10]) and in [7] (setting [11]) were 1.58% and -14.9%, respectively. In addition, the outcome in experiment [8] was inactive.

These data come from PubChem BioAssay (NCATS).
